Counter-ions that a name gives are not always drawn. ± gives the uncertainty stated by the source.

For the test, the system named is NCC-MFS5-C1. The experiment in a line: cell viability relative to DMSO control; higher = less growth inhibition. Particulars: 10 µM; treatment time: 3 days. Here is the method:
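NCC-MFS5-C1 myxofibrosarcoma cells (1x10^4 per well, 384-well) were treated on day 2 with 10 µM of each drug. On day 5, viability was read by CCK-8 absorbance at 450 nm and normalised to the DMSO control (%), n = 2.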
In the case of `CCCCNC(=O)NS(=O)(=O)c1ccc(C)cc1` [Tolbutamide], the cell viability (usually a read-out of living cells in per cent, often relative to untreated cells) was 82.5 ± 3.6%.

In the case of `C#Cc1cccc(Nc2ncnc3cc(OCCOC)c(OCCO)cc23)c1`, the cell viability amounted to 92.2 ± 1.8%.

For the molecule `COc1cccc2c1C(=O)c1c(O)c3c(c(O)c1C2=O)C[C@@](O)(C(=O)CO)C[C@@H]3O[C@H]1C[C@H](N)[C@@H](O)[C@H](C)O1` [Epirubicin HCl], the cell viability amounted to 45.5 ± 1%.

Consider `C[C@@H](CN1CC(=O)NC(=O)C1)N1CC(=O)NC(=O)C1` [Dexrazoxane], for which the cell viability is 122.6 ± 1.1%.

Consider `O=C(O)C1=CO[C@@H](O[C@@H]2O[C@H](CO)[C@@H](O)[C@H](O)[C@H]2O)[C@@H]2C(CO)=CC[C@H]12` [Geniposidic acid], for which the cell viability came out at 85.8 ± 4.8%.

`Cc1c2oc3c(C)ccc(C(=O)N[C@@H]4C(=O)N[C@H](C(C)C)C(=O)N5CCC[C@H]5C(=O)N(C)CC(=O)N(C)[C@@H](C(C)C)C(=O)O[C@@H]4C)c3nc-2c(C(=O)N[C@@H]2C(=O)N[C@H](C(C)C)C(=O)N3CCC[C@H]3C(=O)N(C)CC(=O)N(C)[C@@H](C(C)C)C(=O)O[C@@H]2C)c(N)c1=O` [Actinomycin D]: the cell viability is 40.2 ± 2.1%.

As for `COC(=O)N[C@H](C(=O)N[C@@H](Cc1ccccc1)[C@@H](O)CN(Cc1ccc(-c2ccccn2)cc1)NC(=O)[C@@H](NC(=O)OC)C(C)(C)C)C(C)(C)C` [Atazanavir Sulfate], the cell viability turned out to be 67.8 ± 13%.

As for `O=c1[nH]cc(F)c(=O)[nH]1` [Fluorouracil (5-Fluoracil, 5-FU)], the cell viability is 78.9 ± 19%.

On to `O=C(CCCCCCC(=O)Nc1ccccc1)NO` [Vorinostat (SAHA, MK0683)], for which the cell viability worked out at 34.5 ± 7.2%.

With `C=CC(=O)Nc1cc2c(Nc3ccc(F)c(Cl)c3)ncnc2cc1OCCCN1CCOCC1` [Canertinib(CI-1033)], the cell viability is 84.2 ± 5%.

Take `C=CC(=O)Nc1cc(Nc2nccc(-c3cn(C)c4ccccc34)n2)c(OC)cc1N(C)CCN(C)C` [Osimertinib (AZD9291)]: the cell viability was found to be 2.66 ± 0.22%.

`COC(=O)C1=C(C#N)NC(C)=C(C(=O)OC(C)C)C1c1cccc([N+](=O)[O-])c1` (stereo not given) [Nilvadipine]: the cell viability worked out at 86 ± 4.2%.

Take `CCCCNc1ncc(-c2ccc(CN3CCOCC3)cn2)c(NC2CCC(O)CC2)n1` (stereo not given): the cell viability was 36.41 ± 0.22%.

Take `CC(=O)O[C@@]12CO[C@@H]1C[C@H](O)[C@@]1(C)C(=O)[C@H](O)C3=C(C)[C@@H](OC(=O)[C@H](O)[C@@H](NC(=O)OC(C)(C)C)c4ccccc4)C[C@@](O)([C@@H](OC(=O)c4ccccc4)[C@H]21)C3(C)C` [Docetaxel]: the cell viability came out at 67 ± 2.2%.

Consider `CC[C@@H]1/C=C(\C)C[C@H](C)C[C@H](OC)[C@H]2O[C@@](O)(C(=O)C(=O)N3CCCC[C@H]3C(=O)O[C@H](/C(C)=C/[C@@H]3CC[C@H](Cl)[C@H](OC)C3)[C@H](C)[C@@H](O)CC1=O)[C@H](C)C[C@@H]2OC` [Pimecrolimus], for which the cell viability was determined as 41.3 ± 5.4%.

With `Nc1nc2[nH]cc(CCc3ccc(C(=O)N[C@@H](CCC(=O)O)C(=O)O)cc3)c2c(=O)[nH]1` [Pemetrexed Disodium Hydrate], the cell viability was determined as 80.7 ± 2.4%.

`C/C=C1\NC(=O)[C@H]2CSSCC/C=C/[C@H](CC(=O)N[C@H](C(C)C)C(=O)N2)OC(=O)[C@H](C(C)C)NC1=O` [Romidepsin (FK228, Depsipeptide)]: the cell viability was -1.35 ± 0.8%.

`Nc1ccn([C@@H]2O[C@H](CO)[C@@H](O)C2(F)F)c(=O)n1` [Gemcitabine]: the cell viability worked out at 91 ± 2.9%.

As for `Cc1ccc(-c2cc(C(F)(F)F)nn2-c2ccc(S(N)(=O)=O)cc2)cc1` [Celecoxib], the cell viability came to 72.1 ± 10%.

In the case of `Nc1nc2n[nH]nc2c(=O)[nH]1` [Azaguanine-8], the cell viability is 85.2 ± 7%.

On to `Cc1cccc(N(C)C(=S)Oc2ccc3ccccc3c2)c1` [Tolnaftate], for which the cell viability amounted to 103 ± 6.7%.

As for `O=S(=O)(O)CCS` [Mesna], the cell viability worked out at 76.99 ± 0.32%.

In the case of `O=C1c2c(O)ccc(O)c2C(=O)c2c(NCCNCCO)ccc(NCCNCCO)c21` [Mitoxantrone 2HCl], the cell viability was -0.766 ± 0.85%.

For `CCN(CC)CCNC(=O)c1c(C)[nH]c(/C=C2\C(=O)Nc3ccc(F)cc32)c1C` [Sunitinib Malate], the cell viability is 7.73 ± 5.5%.

Turning to `CNC(=O)c1cc(Oc2ccc(NC(=O)Nc3ccc(Cl)c(C(F)(F)F)c3)c(F)c2)ccn1` [Regorafenib (BAY 73-4506)], the cell viability was 85.6 ± 6.8%.

Regarding `CN1CCN(CCOc2cc(OC3CCOCC3)c3c(Nc4c(Cl)ccc5c4OCO5)ncnc3c2)CC1` [Saracatinib (AZD0530)], the cell viability was 62.8 ± 3.8%.

With `COc1cc2c(cc1O)CC[C@@H]1[C@@H]2CC[C@]2(C)[C@@H](O)CC[C@@H]12` [2-Methoxyestradiol (2-MeOE2)], the cell viability amounted to 57.5 ± 7.6%.

For the molecule `O=C(c1ccc(OCCN2CCCCC2)cc1)c1c(-c2ccc(O)cc2)sc2cc(O)ccc12` [Raloxifene HCl], the cell viability was determined as 85 ± 1%.

For `O=C(O)CCCN1CCC(O[C@@H](c2ccc(Cl)cc2)c2ccccn2)CC1` [Bepotastine Besilate], the cell viability amounted to 78.7 ± 2.6%.

For the molecule `CCN(CC)CCOc1ccc(C(=C(Cl)c2ccccc2)c2ccccc2)cc1` [Clomifene citrate], the cell viability worked out at 85.1 ± 8.8%.

In the case of `CC(=O)OCC(CCn1cnc2cnc(N)nc21)COC(C)=O` [Famciclovir], the cell viability came out at 80.4 ± 5.5%.

For `CC(=O)O[C@]1(C(C)=O)CC[C@H]2[C@@H]3C=C(C)C4=CC(=O)CC[C@]4(C)[C@H]3CC[C@@]21C` [Megestrol Acetate], the cell viability is 93.9 ± 4%.

Regarding `Clc1ccc(Nc2nnc(Cc3ccncc3)c3ccccc23)cc1` [Vatalanib (PTK787) 2HCl], the cell viability was 59.1 ± 0.89%.

Regarding `CC/C(=C(/CC)c1ccc(O)cc1)c1ccc(O)cc1` [Diethylstilbestrol], the cell viability stood at 87.8 ± 22%.

Take `COc1cc2c(Oc3ccc(NC(=O)C4(C(=O)Nc5ccc(F)cc5)CC4)cc3F)ccnc2cc1OCCCN1CCOCC1`: the cell viability stood at 7.35 ± 2%.

For the molecule `O=C(O)C1(C(=O)O)CCC1.[NH2-].[NH2-].[Pt+2]` [Carboplatin], the cell viability turned out to be 83.7 ± 2.2%.

Consider `CCN1CCN(c2ccc(Nc3cc(N(C)C(=O)Nc4c(Cl)c(OC)cc(OC)c4Cl)ncn3)cc2)CC1`, for which the cell viability came out at 59.8 ± 5.6%.

For `COc1cc2nccc(Oc3ccc(NC(=O)C4(C(=O)Nc5ccc(F)cc5)CC4)cc3)c2cc1OC` [Cabozantinib malate (XL184)], the cell viability was 67.2 ± 21%.

For `CNC(=O)c1ccc(-c2cnc3ncc(Cc4ccc5ncccc5c4)n3n2)cc1F`, the cell viability amounted to 80.9 ± 7.9%.

For `C=C1c2cccc(O)c2C(O)=C2C(=O)[C@]3(O)C(O)=C(C(N)=O)C(=O)[C@@H](N(C)C)[C@@H]3[C@@H](O)[C@H]12` [Methacycline HCl], the cell viability was 92.3 ± 5.3%.

Values taken from the supplement of paper PMC8773631.
